Bioassay records (PubChem BioAssay)
Sampled rows, rich in hits. Any-hit rate of the full collection: about 3%.
SENP8 block-1 – inhibitors of human SENP8 protease; hit rate 0.64% among 360,000; AID 602440; inhibition, % at 20 µM; recombinant SENP8, Nedd8 substrate fluorescence; in the data active means inhibition mostly above about 40%, no sharp cut-off; inactive means mostly below about 27%
Target sequence (Q96LD8 whole entry, looked up): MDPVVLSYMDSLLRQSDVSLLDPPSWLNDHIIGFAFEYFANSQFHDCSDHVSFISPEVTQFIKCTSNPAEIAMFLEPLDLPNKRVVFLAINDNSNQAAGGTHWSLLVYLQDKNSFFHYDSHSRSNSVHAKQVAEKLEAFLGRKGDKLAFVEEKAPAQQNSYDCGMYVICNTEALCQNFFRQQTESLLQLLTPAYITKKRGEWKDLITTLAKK
SENP7 block – SENP7 protease inhibition | hit rate 1.5% among 330,000 | AID 434973 | recombinant SENP7, Z-RLRGG-aminoluciferin luminescence, 40 min | inhibition, % at 5 µM;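 active means inhibition above about 50% at the single test dose, limit read from the data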;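 further: plate controls were DMSO with enzyme for no effect and no enzyme buffer wells for full effect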
PPC-1+TRAIL kill – compounds killing PPC-1 cancer cells with TRAIL present (potentiator screen, no TRAIL-free arm) | PPC-1 cells + TRAIL, ATPLite viability luminescence | cell killing (% activity), % at 4 µM or 5 µM | hit rate 0.41% among 220,000 | AID 1443;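 active means cell killing above 50% in the first pass at 4 µM, then a duplicate retest at 5 µM averaging 50% or more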;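 further: plate controls were cells with TRAIL plus DMSO for no effect and medium-only wells lacking cells for full effect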
TRAIL sens C8 – sensitizes caspase-8 expressing cells to TRAIL. NB7+C8 cells + TRAIL, ATPlite viability luminescence. inhibition (viability loss, TRAIL sensitization), % at 10 µM. hit rate 1% among 360,000;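 active means compounds causing at least 50% loss of cell viability in the single-dose screen, relative to plate controls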
SENP8 block-2 – blocks the human protease SENP8; purified SENP8, Z-RLRGG-aminoluciferin cleavage, luminescence; AID 2540; hit rate 1.2% among 330,000; Q96LD8; inhibition, % at 10 µM; in the data active means inhibition above about 50%
SENP6 block – SENP6 protease inhibition | Recombinant SENP6 catalytic domain, aminoluciferin luminescence | AID 2599 | inhibition, % at 10 µM | hit rate 1.8% among 330,000 | Q9GZR1;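 active means inhibition above about 50% at the single tested dose, limit read from the data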;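 further: plate controls were DMSO wells with enzyme for no effect and DMSO wells lacking enzyme for full effect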
Target sequence (Q9GZR1 628-1112 limits assumed): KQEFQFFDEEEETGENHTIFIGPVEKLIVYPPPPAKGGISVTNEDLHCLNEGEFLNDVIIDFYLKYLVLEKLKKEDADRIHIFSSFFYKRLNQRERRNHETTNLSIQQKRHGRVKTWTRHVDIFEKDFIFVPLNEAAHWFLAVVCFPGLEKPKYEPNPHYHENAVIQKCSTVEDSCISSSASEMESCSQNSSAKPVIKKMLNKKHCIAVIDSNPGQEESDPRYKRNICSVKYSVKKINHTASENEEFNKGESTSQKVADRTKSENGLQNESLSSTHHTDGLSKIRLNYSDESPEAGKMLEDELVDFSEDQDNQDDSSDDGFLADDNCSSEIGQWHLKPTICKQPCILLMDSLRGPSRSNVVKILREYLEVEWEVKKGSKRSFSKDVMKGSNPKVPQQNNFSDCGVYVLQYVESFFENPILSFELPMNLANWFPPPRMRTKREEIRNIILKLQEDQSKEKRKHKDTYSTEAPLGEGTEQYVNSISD
PPC-1 tox – kills PPC-1 cells | shares compounds with PPC-1+TRAIL kill | PPC-1 viability, ATPlite luminescence, overnight | cytotoxicity, % at 5 µM | hit rate 50% among 1,200 | AID 1447;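 active means reconfirmed compounds whose average cytotoxicity reaches 50% or more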;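 further: 0% = DMSO-treated cells and 100% = wells holding medium but no cells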
An asterisk follows results filed as active; i = inactive; . = no result shown.

SMILES | SENP8 block-1 | SENP7 block | PPC-1+TRAIL kill | TRAIL sens C8 | SENP8 block-2 | SENP6 block | PPC-1 tox
Cc1ccccc1NC(=O)c1nc[nH]c1C(=O)NCc1ccccc1 | 21.7 | 6.6 | 10.4 | 3.1 | 6.3 | -0.8 | 17.3
Cc1ccccc1OCc1nnc(SCC(=O)Nc2ccc3nc(SCC(=O)NC(C)(C)C)sc3c2)n1C | 7.0 | -3.3 | -14.6 | 18.3 | -12.3 | -8.2 | -12.6
Cc1cccc(NS(=O)(=O)c2ccc(Br)s2)n1 | -16.5 | -3.2 | 14.8 | 2.6 | -4.5 | -0.6 | 6.1
CCCOc1ccc(C2(C(=O)O)CCCC2)cc1 | 13.9 | -4.9 | 11.2 | -10.0 | 0.7 | 4.5 | 13.2
CN(C)c1ccc(/C=C/c2ccc3ccccc3n2)cc1 | -290.5 | . | 92.5* | 89.3* | . | . | 91.9*
CC(C)Cc1ccc(C(C)NC(=O)Cc2ccc(S(=O)(=O)N3CCOCC3)s2)cc1 (stereo not given) | 11.5 | 1.6 | . | 14.2 | 3.6 | -15.7 | .
CN(C)c1ncnc2c1ncn2C1OC(CO)C(O)C1O (stereo not given) | 22.5 | -3.7 | 43.5 | 69.4* | -10.6 | -27.7 | 44.0
CN1CCc2c(sc3nc(NCCO)n(-c4cccc(Cl)c4)c(=O)c23)C1 | -280.4 | 0.1 | . | -13.5 | 0.6 | -15.2 | .
O=C(COC(=O)c1ccc(S(=O)(=O)NCc2ccco2)cc1)Nc1ccc(Cl)cn1 | 7.3 | 3.1 | 1.8 | -2.1 | -7.9 | -2.6 | .
CCOc1ccc(NC(=O)CSc2nnc(C3CC3)n2C2CC2)cc1 | 1.8 | 0.1 | . | 2.1 | -2.2 | -17.8 | .
COc1ccc(Cn2c(N)c(C#N)c3nc4ccccc4nc32)cc1OC | i | 13.8 | 0.1 | -22.1 | 15.7 | 34.1 | .
COc1ccc(NC(=O)C2Cc3c(-c4ccc(Cl)cc4)ccnc3O2)cc1OC (stereo not given) | 3.3 | . | . | 14.7 | . | . | .
Cc1ccccc1N1CCN(CCC(=O)Nc2ccc(F)cc2)CC1 | 3.2 | -2.1 | . | 3.0 | -4.9 | -9.0 | .
CCCCCCCCCCCCCCCCn1cc[n+](CC(C)=O)c1 | 9.6 | . | 26.2 | 34.4 | . | . | 15.4
CCOc1ccc(NC(=O)CN2CCc3ccccc3C2)cc1 | 14.3 | 5.7 | . | -15.0 | 1.8 | 11.9 | .
Cc1cc(/C=C2/C(=N)N3C(=NC2=O)SN=C3S(C)(=O)=O)c(C)n1-c1ccccc1F | -235.4 | -2.4 | 67.9* | 84.9* | -8.9 | 14.5 | 70.1*
CN(C)c1ccc(/C=C/c2nc3ccccc3s2)cc1 | -241.4 | 98.8* | 80.7* | 91.6* | 97.0* | 98.6* | 81.0*
O/N=C/c1cccc[n+]1CCCCCC[n+]1ccccc1/C=N/O | 0.2 | 1.3 | . | 3.4 | -1.6 | -8.1 | .
COc1ccc(-n2c(SCC(=O)N3CCCCC3)nnc2-c2cccnc2)cc1 | 10.1 | 6.1 | 14.4 | -4.8 | 0.2 | 0.0 | -5.0
COCCNC(=O)c1ccc2c3n(nc2c1)-c1ccccc1CO3 | -279.4 | 33.6 | 50.0* | 57.7* | 33.8 | 40.6 | 54.9*
COc1ccc(N=Nc2nc3ccc(Br)cc3n2C)cc1 | 64.3* | . | 75.8* | 79.7* | . | . | 72.5*
COc1cc(C(=O)N/N=C(\c2ccccc2)c2ccccn2)cc(OC)c1OC | 11.4 | 8.8 | 25.5 | 30.7 | 2.9 | 6.2 | 29.1
CNc1nc(SC)n(C)c(=O)c1N=O | . | -5.7 | 12.6 | . | -7.9 | -13.8 | .
CN(C(=O)c1ccc2c(c1)OCO2)C1(C(=O)NC2CCCC2)CCCCC1 | 25.3 | -3.4 | 5.9 | -6.4 | 3.5 | 5.2 | 2.1
Cc1ccc(/C=N\Nc2nc3ccc(Cl)cc3[nH]2)o1 | -167.9 | 13.3 | 6.5 | 9.1 | -5.7 | 30.4 | 9.5
SMILES | SENP8 block-1 | SENP7 block | PPC-1+TRAIL kill | TRAIL sens C8 | SENP8 block-2 | SENP6 block | PPC-1 tox
C=CCSc1nnc(NC(=O)c2ccc3c(c2)OCCO3)s1 | -106.2 | . | . | 31.0 | . | . | .
COc1ccc(-c2nc(Cn3c(SCc4ccc(C)cc4)nc4ccncc43)c(C)o2)cc1OC | -9.6 | -2.2 | 19.9 | 2.6 | 9.3 | -4.4 | 14.0
CCCn1c(N)c(C(=O)CSc2nnc(Cc3ccccc3)o2)c(=O)n(C)c1=O | -5.6 | -0.7 | 12.8 | 4.4 | 3.7 | -1.0 | 8.3
O=C1C=C(NCCN2CCOCC2)C(=O)c2cnccc21 | . | . | 65.2* | . | . | . | 66.6*
CCOC(=O)N1CCN(S(=O)(=O)c2ccc(OCC(=O)OC)cc2)CC1 | 10.2 | -7.3 | -2.5 | -15.3 | -1.9 | -6.7 | 3.2
O=[N+]([O-])c1ccc(Sc2cccc[n+]2[O-])c2nonc12 | 15.0 | . | 34.1 | 19.1 | . | . | 30.9
C=CCNC(=O)CN(Cc1ccccc1)S(=O)(=O)c1ccccc1 | 10.4 | -1.8 | . | -18.7 | 1.7 | 9.2 | .
C(=N\Nc1nc2ccccc2[nH]1)/c1ccccn1 | 12.6 | . | 79.0* | 91.5* | . | . | 80.4*
Cn1ccc2cc(OCc3ccccc3)ccc21 | 4.5 | . | . | 1.0 | . | . | .
CCCCC(=O)Nc1ccccc1Oc1ccccc1 | 10.1 | 5.9 | -6.0 | -3.4 | 4.8 | -8.5 | -14.1
Cc1ccc(NS(=O)(=O)c2cc([N+](=O)[O-])ccc2N/N=C/c2sc(N3CCOCC3)nc2-c2ccccc2)c(C)c1 | 25.5 | -5.4 | -1.5 | 30.0 | -1.6 | 3.8 | .
COC(=O)c1sccc1NC(=O)Nc1ccccc1C | 0.3 | -1.1 | . | -24.9 | 2.0 | 10.0 | .
COc1ccc(N/C(=N\c2nc(C)cc(C)n2)NC(=O)C(C)C)cc1OC | 21.9 | 0.8 | -10.3 | -5.1 | -8.0 | -16.3 | -16.7
COc1ccc(/C=C\c2nc(=O)c3ccccc3o2)cc1 | -126.4 | 62.8* | 60.0* | 60.6* | 66.2* | 72.2* | 56.6*
CC(=O)Nc1sc2c(c1C#N)CCCC2 | 10.1 | -6.5 | 4.9 | 1.3 | -4.5 | 4.0 | .
COc1cccc(C(=O)CN(C(=O)c2ccc(Cl)c(Cl)c2)N2C(=O)C3CCCCC3C2=O)c1 (stereo not given) | 6.1 | -1.8 | 7.5 | -4.6 | 2.2 | -13.9 | -7.0
CC(=O)N1C[C@@H](CO)[C@@H](N(C)C(=O)C2CCCCC2)C[C@H]1c1ccccc1 | 13.3 | . | . | -5.5 | . | . | .
COc1ccc(-c2c(Sc3ccccc3)c3cc(-c4ccc5c(c4)OCO5)ccc3n2C)cc1 | -211.6 | . | . | 2.5 | . | . | .
O=C1/C(=C/c2ccc([N+](=O)[O-])cc2)C=C(c2ccccc2)N1c1ccccc1 | 2.4 | 1.6 | 11.8 | 11.3 | 0.5 | 2.0 | .
COC(=O)c1ccc(NC(=O)CN(C)S(=O)(=O)c2ccc(OC)c(C)c2)cc1 | 10.8 | 10.0 | -9.6 | -8.3 | -6.0 | -3.0 | -1.8
COc1ccc(S(=O)(=O)N2CCOCC2)cc1NC(=O)C1CCCCN1S(=O)(=O)c1ccccc1 (stereo not given) | -6.2 | . | . | 21.7 | . | . | .
N#CCCn1nc2c(c1N)CCC2 | 18.9 | . | . | 3.0 | . | . | .
Cc1cnc(NC(=O)c2ccc(OCC3CCCO3)cc2)s1 (stereo not given) | -76.3 | 36.8 | 83.4* | 86.8* | 10.2 | -23.9 | 86.5*
